Assay results: PubChem BioAssay
Calls of active or inactive are those of the source.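 The calls were made as follows: active = inhibition at or above 50% relative to wild type and mutant plate controls; inactive = inhibition below 50%.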

Experiment: inhibitors of Chlamydomonas gravitaxis, primary screen, whole organism, Chlamydomonas reinhardtii, WT vs cilia-less mutant, absorbance, 96-well (AID 463189);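 also: 0% = wild type cc124 cells in DMSO and 100% = ciliumless bld1 mutant cells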
Details: OD600 absorbance, 2 days, at 10 µM, hits give high values

inhibition, inactive:
CCCCCCCC/C=C\CCCCCCCC(=O)NCCO -7.05%
O=C(O)CN(CCN(CC(=O)O)CC(=O)O)CCN(CC(=O)O)CC(=O)O 6.57%
N[C@@H](Cc1cnc[nH]1)C(=O)O -1.75%
CCN1C(=O)C=CC1=O -6.91%
